Laboratory results: PubChem BioAssay (NCATS)
Records with an inconclusive call do not appear. Active and inactive are the calls of the source. Calls follow the shape of the dose curve; as a rule, active = well fitted cell-killing curve with a large enough effect; inconclusive = small, poorly fitted or top-dose-only effect, or effect the other way; inactive = no such curve, though single readings can be large or run the other way.

Assays:
[1] = Quantitative High-Throughput drug screen in 47 multiple myeloma cell lines against the NCATS MIPE library collection: KMS28PE_JCRB cell viability assay (AID 1918983); also: nearly all actives have a fitted effect of over 35% in size
Procedure, shortened: (§1)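 ATP-based CellTiter-Glo luminescence after 48 h drug exposure (37 °C, 5% CO2) of 500 myeloma cells per well. DMSO-only wells set 100% viability, media-only wells 0%; MIPE 4.0 library added by pin tool.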

[2] = Quantitative High-Throughput drug screen in 47 multiple myeloma cell lines against the NCATS MIPE library collection: L363_DSMZ cell viability assay (AID 1918984); also: nearly all actives have a fitted effect of over 40% in size
Procedure, shortened: as §1

[3] = Quantitative High-Throughput drug screen in 47 multiple myeloma cell lines against the NCATS MIPE library collection: OCIMY5_PLB cell viability assay (AID 1918988); also: nearly all actives have a fitted effect of over 65% in size
Procedure, shortened: as §1

[4] = Quantitative High-Throughput drug screen in 47 multiple myeloma cell lines against the NCATS MIPE library collection: OPM1_PLB cell viability assay (AID 1918989); also: nearly all actives have a fitted effect of over 40% in size
Procedure, shortened: as §1

[5] = Quantitative High-Throughput drug screen in 47 multiple myeloma cell lines against the NCATS MIPE library collection: XG6_PLB cell viability assay (AID 1919865); also: nearly all actives have a fitted effect of over 40% in size
Procedure, shortened: as §1

[6] = Quantitative High-Throughput drug screen in 47 multiple myeloma cell lines against the NCATS MIPE library collection: XG1_PLB cell viability assay (AID 1919866); also: nearly all actives have a fitted effect of over 35% in size
Procedure, shortened: as §1

[7] = Quantitative High-Throughput drug screen in 47 multiple myeloma cell lines against the NCATS MIPE library collection: U266_ATCC cell viability assay (AID 1919864); also: nearly all actives have a fitted effect of over 35% in size
Procedure, shortened: as §1

[8] = Quantitative High-Throughput drug screen in 47 multiple myeloma cell lines against the NCATS MIPE library collection: KMS34_JCRB cell viability assay (AID 1918985); also: nearly all actives have a fitted effect of over 40% in size
Procedure, shortened: as §1

[9] = Quantitative High-Throughput drug screen in 47 multiple myeloma cell lines against the NCATS MIPE library collection: OCIMY7_PLB cell viability assay (AID 1918987); also: nearly all actives have a fitted effect of over 65% in size
Procedure, shortened: as §1

[10] = Quantitative High-Throughput drug screen in 47 multiple myeloma cell lines against the NCATS MIPE library collection: SKMM1_PLB cell viability assay (AID 1919863); conditions: SKMM1 myeloma viability, CellTiter-Glo ATP, 48 h; viability: active compounds read low; also: nearly all actives have a fitted effect of over 35% in size; as to viability: series mostly up to about 46 µM
Procedure, shortened: as §1
Potency is read from the fitted curve at half-maximal effect.

OCCN1CCN(CCCN2c3ccccc3Sc3ccc(C(F)(F)F)cc32)CC1
active: Potency [1] 18.7 µM | Potency [2] 7.43 µM | Potency [3] 20.9 µM | Potency [4] 20.9 µM | Potency [5] 23.5 µM | Potency [6] 20.9 µM

CC1(CN2CCC(n3c(=O)[nH]c4ccccc43)CC2)OCc2ccccc2-n2cccc21 (stereo unspecified)
inactive: Potency [2]
active: Potency [1] 14.8 µM | Potency [4] 8.33 µM | Potency [7] 5.9 µM | Potency [5] 4.18 µM | Potency [6] 4.18 µM

O=C1Cc2cc(CCN3CCN(c4nsc5ccccc45)CC3)c(Cl)cc2N1
active: Potency [8] 20.9 µM | Potency [3] 37.2 µM | Potency [5] 23.5 µM | Potency [6] 23.5 µM

CC(CCc1ccc(O)cc1)NCCc1ccc(O)c(O)c1 (stereo unspecified)
active: Potency [2] 18.7 µM | Potency [8] 9.35 µM | Potency [9] 16.6 µM | Potency [3] 20.9 µM | Potency [4] 26.4 µM | Potency [10] 18.7 µM | Potency [7] 23.5 µM | Potency [6] 23.5 µM

COc1cc2nc(N(C)CCCNC(=O)C3CCCO3)nc(N)c2cc1OC (stereo unspecified)
inactive: Potency [7] | Potency [5] | Potency [6]

CCCCc1oc2ccccc2c1C(=O)c1cc(I)c(OCCN(CC)CC)c(I)c1
active: Potency [8] 11.8 µM | Potency [9] 18.7 µM | Potency [3] 16.6 µM | Potency [4] 18.7 µM | Potency [10] 20.9 µM | Potency [7] 3.72 µM | Potency [5] 13.2 µM | Potency [6] 10.5 µM

OCCN(CCO)c1nc(N2CCCCC2)c2nc(N(CCO)CCO)nc(N3CCCCC3)c2n1
active: Potency [1] 20.9 µM | Potency [3] 23.5 µM | Potency [7] 23.5 µM | Potency [5] 18.7 µM | Potency [6] 23.5 µM

CC(COc1ccccc1)N(CCCl)Cc1ccccc1 (stereo unspecified)
inactive: Potency [8] | viability [10] 112% | Potency [7]
active: Potency [3] 26.4 µM

Cn1ccc2cc3c(cc21)CCN3C(=O)Nc1cccnc1
active: Potency [9] 20.9 µM | Potency [5] 11.8 µM

CCOC(=O)Nc1ccc(NCc2ccc(F)cc2)nc1N
active: Potency [5] 14.8 µM
inactive: Potency [1] | Potency [4] | viability [10] 134% | Potency [7] | Potency [6]

CN1CCC(=C2c3ccccc3C=Cc3ccccc32)CC1
active: Potency [9] 5.9 µM | Potency [3] 18.7 µM | Potency [4] 18.7 µM | Potency [7] 16.6 µM | Potency [5] 8.33 µM | Potency [6] 13.2 µM

COc1ccccc1OCCNCC(O)COc1cccc2[nH]c3ccccc3c12 (stereo unspecified)
active: Potency [3] 18.7 µM | Potency [6] 18.7 µM

O=C(c1ccc(OCCN2CCCCC2)cc1)c1c(-c2ccc(O)cc2)sc2cc(O)ccc12
active: Potency [3] 18.7 µM | Potency [4] 5.9 µM | Potency [10] 26.4 µM | Potency [5] 20.9 µM

CCOC(=O)c1ncn2c1CN(C)C(=O)c1cc(F)ccc1-2
inactive: Potency [1] | Potency [4] | Potency [5] | Potency [6]
active: Potency [3] 20.9 µM

COc1cc2c(c(OC)c1OC)-c1ccc(OC)c(=O)cc1[C@@H](NC(C)=O)CC2
inactive: Potency [2] | Potency [4] | Potency [5] | Potency [6]

Nc1nnc(-c2cccc(Cl)c2Cl)c(N)n1
inactive: Potency [3]
active: Potency [9] 33.2 µM | Potency [4] 23.5 µM | Potency [5] 9.35 µM | Potency [6] 16.6 µM

COc1ccc2c(c1)c(CC(=O)O)c(C)n2C(=O)c1ccc(Cl)cc1
active: Potency [2] 18.7 µM | Potency [9] 13.2 µM | Potency [7] 18.7 µM | Potency [5] 18.7 µM | Potency [6] 5.26 µM
inactive: Potency [8] | Potency [4] | viability [10] 128%

Cc1cnc(C(=O)NCCc2ccc(S(=O)(=O)NC(=O)NC3CCCCC3)cc2)cn1
active: Potency [6] 20.9 µM

Clc1ccccc1C(c1ccccc1)(c1ccccc1)n1ccnc1
active: Potency [9] 18.7 µM | Potency [5] 5.9 µM
inactive: Potency [7]

COc1ccccc1OCC(O)CN1CCN(CC(=O)Nc2c(C)cccc2C)CC1 (stereo unspecified)
inactive: Potency [2] | Potency [4] | viability [10] 110% | Potency [7] | Potency [5] | Potency [6]

O=c1c(-c2ccc(O)cc2)coc2cc(O)cc(O)c12
inactive: Potency [4]

NC(CO)C(=O)NNCc1ccc(O)c(O)c1O (stereo unspecified)
active: Potency [8] 26.4 µM | Potency [10] 11.8 µM
inactive: Potency [2] | Potency [4] | Potency [5] | Potency [6]

O=C(CCCN1CCC(O)(c2ccc(Cl)cc2)CC1)c1ccc(F)cc1
inactive: viability [10] 92.3%
active: Potency [1] 16.6 µM | Potency [3] 18.7 µM

NCCc1cnc[nH]1
inactive: Potency [1] | Potency [3] | Potency [4] | Potency [7] | Potency [6]

CN1CCN2c3ccccc3Cc3ccccc3C2C1 (stereo unspecified)
active: Potency [9] 18.7 µM | Potency [3] 23.5 µM | Potency [4] 16.6 µM | Potency [5] 10.5 µM | Potency [6] 18.7 µM

CCOC(=O)C(C)(C)Oc1ccc(Cl)cc1
inactive: Potency [1] | Potency [3] | Potency [4] | viability [10] 104% | Potency [7]

Cc1ccc(-c2cc(C(F)(F)F)nn2-c2ccc(S(N)(=O)=O)cc2)cc1
active: Potency [8] 1.32 µM | Potency [9] 20.9 µM | Potency [3] 20.9 µM
inactive: Potency [2]

CC(C)NCC(O)c1ccc(O)c(O)c1 (stereo unspecified)
active: Potency [2] 1.87 µM | Potency [3] 5.26 µM | Potency [4] 4.18 µM | Potency [10] 16.6 µM | Potency [7] 16.6 µM | Potency [5] 0.743 µM | Potency [6] 1.87 µM

C[C@H]1c2cccc(O)c2C(O)=C2C(=O)[C@]3(O)C(O)=C(C(N)=O)C(=O)[C@@H](N(C)C)[C@@H]3[C@@H](O)[C@@H]21
active: Potency [9] 11.8 µM | Potency [3] 23.5 µM | Potency [5] 18.7 µM | Potency [6] 18.7 µM

C[C@](N)(Cc1ccc(O)c(O)c1)C(=O)O
inactive: Potency [2] | Potency [6]
active: Potency [7] 18.7 µM

CN1CCN(CCCN2c3ccccc3Sc3ccc(Cl)cc32)CC1
active: Potency [2] 3.32 µM | Potency [9] 26.4 µM | Potency [3] 26.4 µM | Potency [4] 16.6 µM | Potency [7] 18.7 µM | Potency [5] 14.8 µM | Potency [6] 14.8 µM
